Our source for the fold change values is PubChem BioAssay AID1611 (NINDS Approved Drug Screening Program, 2009).

The nature of the test: inducers of human heat shock response, cell-based, HSE luciferase (AID 1611). The conditions noted are these: human cells, HSE-luciferase heat shock reporter; stronger effect = higher value.
Turning to `CC(=O)OCC(=O)[C@H]1CCC2C3CCC4=CC(=O)CC[C@]4(C)C3CC[C@@]21C` (stereo not given in full), the fold change came to 1.05.

For the compound `COC(=O)Nc1nc2ccc(Sc3ccccc3)cc2[nH]1`, the fold change was determined as 0.92.

With `CN1C(C(=O)Nc2ccccn2)=C(O)c2sccc2S1(=O)=O`, the fold change stood at 0.84.

Take `NNCCc1ccccc1`: the fold change was determined as 0.93.

For the compound `CC(C)NNC(=O)c1ccncc1`, the fold change was found to be 1.02.

Turning to `CCc1cc(C(N)=S)ccn1`, the fold change amounted to 0.94.

For `CC1(C)S[C@@H]2C(N3C(=O)[C@@H](c4ccccc4)NC3(C)C)C(=O)N2[C@H]1C(=O)O` (stereo not given in full), the fold change worked out at 1.12.

As for `COc1c(C)c2c(c(O)c1C/C=C(\C)CCC(=O)O)C(=O)OC2`, the fold change was 0.85.

In the case of `CCCCC1(COC(=O)CCC(=O)O)C(=O)N(c2ccccc2)N(c2ccccc2)C1=O`, the fold change was determined as 0.82.

With `O=C(C1CCCCC1)N1CC(=O)N2CCc3ccccc3C2C1` (stereo not given), the fold change turned out to be 1.17.

Regarding `CCN(CC)CCOC(=O)C(c1ccccc1)c1ccccc1`, the fold change was 1.24.

As for `O=C(CCCN1CC=C(n2c(=O)[nH]c3ccccc32)CC1)c1ccc(F)cc1`, the fold change worked out at 0.88.

For `CC(=O)O[C@H]1C[C@@]2(C)[C@@H](C[C@@H](O)C3[C@]2(C)CC[C@H]2[C@H](C)[C@H](O)CC[C@]32C)/C1=C(/CCC=C(C)C)C(=O)O` (stereo not given in full), the fold change stood at 1.

Consider `CCOc1ccc(Cc2nccc3cc(OCC)c(OCC)cc23)cc1OCC`, for which the fold change amounted to 1.35.

As to `O=C1c2c(O)cccc2Cc2cccc(O)c21`, the fold change was 0.93.

For the compound `Fc1ccc(C(c2ccc(F)cc2)N2CCN(C/C=C/c3ccccc3)CC2)cc1`, the fold change stood at 1.3.

Turning to `O=C(O)C1=CCNCC1`, the fold change amounted to 1.18.

With `Cc1ccc(S(=O)(=O)NC(=O)NN2CCCCCC2)cc1`, the fold change worked out at 0.73.

Take `C#CCN(C)Cc1ccccc1`: the fold change was found to be 1.01.

As to `CCc1cccc2c3c([nH]c12)C(CC)(CC(=O)O)OCC3` (stereo not given), the fold change is 1.02.

`CC(=O)[C@H]1CCC2C3CC=C4C[C@@H](O)CC[C@]4(C)C3CC[C@@]21C` (stereo not given in full): the fold change came out at 0.92.

Turning to `COc1ccc(CN(CCN(C)C)c2ccccn2)cc1`, the fold change stood at 1.01.

As to `CC(=O)NS(=O)(=O)c1ccc(N)cc1`, the fold change stood at 0.98.

With `CC(C)CC(NC(=O)CCN)C(=O)O` (stereo not given), the fold change stood at 1.04.

For the compound `Nc1cc(-c2ccncc2)c[nH]c1=O`, the fold change is 1.16.

Take `COc1cccc(OC)c1C(=O)N[C@@H]1C(=O)N2[C@@H]1SC(C)(C)[C@@H]2C(=O)O`: the fold change was determined as 0.82.

In the case of `NC(=O)NC1NC(=O)NC1=O` (stereo not given), the fold change is 0.91.

In the case of `CN1C2CC[C@H]1CC(OC(=O)C(O)c1ccccc1)C2` (stereo not given in full), the fold change worked out at 1.12.

As to `N[C@@H]1CONC1=O`, the fold change turned out to be 1.23.

Regarding `CC(=O)OCC1=C(C(=O)O)N2C(=O)[C@@H](NC(=O)CSc3ccncc3)[C@H]2SC1`, the fold change came to 0.82.

For the compound `Oc1cccc(O)c1`, the fold change turned out to be 1.06.

Regarding `CCn1cc(C(=O)O)c(=O)c2ccc(C)nc21`, the fold change was determined as 0.98.

`CC(C)Oc1ccc2c(=O)cc(-c3ccccc3)oc2c1`: the fold change is 1.28.

For the compound `C=C[C@H]1CN2CC[C@H]1C[C@@H]2[C@H](O)c1ccnc2ccc(OC)cc12`, the fold change was 1.63.

As to `CCCCCCOc1ccccc1C(N)=O`, the fold change amounted to 0.59.

For the compound `COc1cc(NS(=O)(=O)c2ccc(N)cc2)nc(OC)n1`, the fold change amounted to 0.93.

For `CC1(C)S[C@@H]2[C@H](NC(=O)[C@H](NC(=O)N3CCNC3=O)c3ccccc3)C(=O)N2C1C(=O)O` (stereo not given in full), the fold change is 0.89.

In the case of `CO[C@@H]1[C@@H](OC(N)=O)[C@@H](O)[C@H](Oc2ccc3c(O)c(NC(=O)c4ccc(O)c(CC=C(C)C)c4)c(=O)oc3c2C)OC1(C)C`, the fold change is 1.06.

Regarding `CCC(=O)O[C@H]1[C@H](O[C@@H]2[C@@H](C)[C@H](O[C@H]3C[C@@](C)(OC)[C@@H](O)[C@H](C)O3)[C@@H](C)C(=O)O[C@H](CC)[C@@](C)(O)[C@H](O)[C@@H](C)C(=O)[C@H](C)C[C@@]2(C)O)O[C@H](C)C[C@@H]1N(C)C`, the fold change turned out to be 1.55.

Take `O=C(O)CCC(=O)c1ccc(-c2ccccc2)cc1`: the fold change turned out to be 1.02.
